The nature of assay [1]: A CellTox Green Cytotoxicity Assay to monitor cytotoxicity in HEK293 cells - 8 hour (AID 1224884). Note: nearly all actives have a fitted effect of over 35% in size. The essentials:
(§1)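 Seeding of HEK293 cells together with cytotoxicity dye preceded a 5 h incubation at 37 C/5% CO2. Test compounds in DMSO were then added and fluorescence monitored across 40 h.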

Assay [2] in a line: qHTS RealTime-Glo MT Cell Viability Assay in HepG2 cells - 16 hour (AID 1224885). Note: nearly all actives have a fitted effect of over 50% in size. Note: potency is the fitted concentration of half-maximal effect. The essentials: (§2)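 HepG2 suspension premixed with RealTime-Glo reagents is plated at 600 cells per well and left 5 h at 37 C/5% CO2. Compounds in DMSO then go in, and bioluminescence reflecting viable cell number is recorded over 40 h.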
A general note: In qHTS, concentration-response curves come from the screen itself.

Assay [3] in a line: qHTS RealTime-Glo MT Cell Viability Assay in HEK293 cells - 24 hour (AID 1224886). Note: nearly all actives have a fitted effect of over 50% in size. Note: potency is the fitted concentration of half-maximal effect. An outline of the steps: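 Reads taken at 0, 8, 16, 24, 32 and 40 h from the same wells. HEK293 cells (600/well) carried RealTime-Glo reagents from seeding, with compound added after a 5 h settle at 37 C.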
Assay [4] in a line: qHTS RealTime-Glo MT Cell Viability Assay in HEK293 cells - 8 hour (AID 1224887). Note: nearly all actives have a fitted effect of over 50% in size. Note: potency is the fitted concentration of half-maximal effect. An outline of the steps:
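Tox21 screen in HEK293 using RealTime-Glo MT chemistry, with cells and reagent co-dispensed. Luminescence proportional to viable cell number was captured at intervals during 40 h compound exposure at 37 C.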

A short description of assay [5]: A CellTox Green Cytotoxicity Assay to monitor cytotoxicity in HEK293 cells - 16 hour (AID 1224888). Note: nearly all actives have a fitted effect of over 35% in size. The essentials: as §1
The nature of assay [6]: qHTS RealTime-Glo MT Cell Viability Assay in HepG2 cells - 0 hour (AID 1224889). Note: nearly all actives have a fitted effect of over 50% in size. An outline of the steps:
as §2

Assay [7] in a line: A CellTox Green Cytotoxicity Assay to monitor cytotoxicity in HepG2 cells - 8 hour (AID 1224890). Note: nearly all actives have a fitted effect of over 45% in size. The essentials:
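Nonlytic assay: viable cells exclude the dye, so fluorescence scales with cell death. HepG2 at 600 cells/well, compounds added after 5 h, signal read across 40 h.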

Assay [8] in a line: qHTS assay to identify small molecule HDAC inhibitors (AID 1259364).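 Note: wild-type HCT-116 cells with endogenous class I/II HDAC activity; top concentration of the series differs between compounds; nearly all actives have a fitted effect of over 45% in size.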 An outline of the steps: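 Relative class I and II HDAC activity is taken from the luminogenic signal in HCT-116 cells, with compound exposure 2 hr and reagent development 30 min at room temperature.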
A short description of assay [9]: qHTS assay to identify small molecule HDAC inhibitors - cell viability counter screen (AID 1259365). An outline of the steps:
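HCT-116 (wild type), 1,500 cells/well, overnight 37C/5% CO2; compound in DMSO 2hr; CellTiter-Glo 30min RT; luminescence read.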

Assay [10] is described as follows: qHTS assay to identify small molecule agonists of the sonic hedgehog signaling (Shh) pathway (AID 1259368; calls by dose curve;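 note: NIH/3T3-derived 3T3Gli1-Luc cells carrying a stable Gli1-driven firefly luciferase reporter; series mostly up to about 92 µM; nearly all actives have a fitted effect of over 15% in size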). An outline of the steps: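 Mouse fibroblast (NIH/3T3) reporter cells with stably integrated Gli1-Luc were treated 24 hr with compound; firefly luciferase luminescence served as the read-out.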
The nature of assay [11]: qHTS assay to identify small molecule antagonists of the sonic hedgehog signaling (Shh) pathway (AID 1259369; calls by dose curve; note: nearly all actives have a fitted effect of over 45% in size; note: potency is the fitted concentration of half-maximal effect). The essentials: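 Conditioned medium drives Shh signalling in 3T3Gli1-Luc cells; compounds in DMSO co-applied, 24hr at 37 C, then luciferase luminescence.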
Assay [12] in a line: qHTS assay to identify small molecule antagonists of the estrogen receptor alpha (ER-alpha) signaling pathway using the BG1 cell line in the presence of 0.1 nM 17-beta-estradiol - cell viability counter screen (AID 1259241). Note: nearly all actives have a fitted effect of over 40% in size. The essentials: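 Live-cell protease activity (CellTiter-Fluor fluorescence, 30 min) was read in the same wells after VM7Luc4E2 cells had been exposed to compounds with 0.1 nM 17beta-estradiol for 22 hr at 37C.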

Assay [13] in a line: qHTS assay to identify small molecule antagonists of the androgen receptor (AR) signaling pathway using the MDA cell line in the presence of 0.5 nM R1881 - cell viability counter screen (AID 1259242). Note: nearly all actives have a fitted effect of over 45% in size. The essentials: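 R1881 at 0.5 nM final stimulated MDA-kb2 cells during 16 hr compound treatment at 37C. Cytotoxicity read: CellTiter-Fluor fluorescence after 30 min.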
The nature of assay [14]: qHTS assay to identify small molecule antagonists of the sonic hedgehog signaling (Shh) pathway - cell viability counter screen (AID 1259367). Note: nearly all actives have a fitted effect of over 55% in size. Note: potency is the fitted concentration of half-maximal effect. The essentials:
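NIH/3T3-derived Gli1-Luc reporter cells (2,000 per well) rested 4 hr at 37 C, then received DMSO compounds plus conditioned medium. After 23 hr of treatment, CellTiter-Fluor was added for 1 hr at 37C and fluorescence read.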

In assay [15] the target is Estrogen receptor beta (Homo sapiens) (UniProt Q92731). Kind of assay: qHTS assay to identify small molecule agonists of the estrogen receptor beta (ER-beta) signaling pathway (AID 1259377; active = well fitted activation curve with a large enough effect in the signal ratio in the repeat runs, not every such curve was filed as active; the % refers to the signal ratio). The essentials:
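Beta-lactamase reporter readout: fluorescence of LiveBLAzer B/G FRET substrate after 2 h at room temperature, following 16 h compound treatment of ER-beta-UAS-bla HEK293T cells at 37C in 2% charcoal-stripped FBS medium.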

Assay [16] has the same target. Briefly: qHTS assay to identify small molecule antagonists of the estrogen receptor beta (ER-beta) signaling pathway (AID 1259378; active = well fitted inhibition curve with a large enough effect in the signal ratio in the repeat runs, not every such curve was filed as active; the % refers to the signal ratio). The essentials: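 ER-beta-UAS-bla HEK293T (GripTite) cells in 2% charcoal-stripped FBS medium were preincubated 6 hr at 37C, dosed with compound, then stimulated with 1 nM E2 (final) for 16 hr; beta-lactamase reporter read by B/G FRET fluorescence after 2 hr substrate loading.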

Assay [17] in a line: qHTS assay to identify small molecule agonists of the sonic hedgehog signaling (Shh) pathway - cell viability counter screen (AID 1259366). Note: nearly all actives have a fitted effect of over 50% in size. An outline of the steps: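 CellTiter-Fluor fluorescence read-out, 1 hr at 37C, added after 23hr compound exposure. Cells: 3T3 Gli1-Luc, an NIH/3T3 clone with stably integrated Gli1-Luc reporter, plated 4hr before compound.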
Assay [18] has as its target Androgen receptor (Homo sapiens) (UniProt P10275). Kind of assay: qHTS assay to identify small molecule antagonists of the androgen receptor (AR) signaling pathway using the MDA cell line in the presence of 0.5 nM R1881 (AID 1259243). Note: nearly all actives have a fitted effect of over 50% in size. Note: potency is the fitted concentration of half-maximal effect. The essentials: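 We exposed MDA-kb2 cells to compounds under 0.5 nM R1881 stimulation for 16 hr at 37C and quantified MMTV-driven luciferase by luminescence.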

Assay [19] deals with Estrogen receptor (Homo sapiens) (UniProt P03372). Briefly: qHTS assay to identify small molecule antagonists of the estrogen receptor alpha (ER-alpha) signaling pathway using the BG1 cell line in the presence of 0.1 nM 17-beta-estradiol (AID 1259244). Note: nearly all actives have a fitted effect of over 50% in size. An outline of the steps:
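VM7Luc4E2; 4xERE-luciferase; 0.1 nM E2 final; 22 h co-incubation, 37C; ONE-Glo luminescence after 30 min at room temperature.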

Each structure is given as a SMILES string. Unmarked numbers belong to inactive results. Records with an inconclusive call do not appear. The source made the active and inactive calls. Unless noted, calls come from the whole dose curve; as a rule, active = well fitted curve in the direction sought with a large enough effect in the repeat runs; inconclusive = weak or mixed curves; inactive = no such curve, though single readings can be large; an effect the other way counts as inactive or inconclusive.

Chain of Estrogen receptor beta (Homo sapiens) (Q92731 whole entry, looked up): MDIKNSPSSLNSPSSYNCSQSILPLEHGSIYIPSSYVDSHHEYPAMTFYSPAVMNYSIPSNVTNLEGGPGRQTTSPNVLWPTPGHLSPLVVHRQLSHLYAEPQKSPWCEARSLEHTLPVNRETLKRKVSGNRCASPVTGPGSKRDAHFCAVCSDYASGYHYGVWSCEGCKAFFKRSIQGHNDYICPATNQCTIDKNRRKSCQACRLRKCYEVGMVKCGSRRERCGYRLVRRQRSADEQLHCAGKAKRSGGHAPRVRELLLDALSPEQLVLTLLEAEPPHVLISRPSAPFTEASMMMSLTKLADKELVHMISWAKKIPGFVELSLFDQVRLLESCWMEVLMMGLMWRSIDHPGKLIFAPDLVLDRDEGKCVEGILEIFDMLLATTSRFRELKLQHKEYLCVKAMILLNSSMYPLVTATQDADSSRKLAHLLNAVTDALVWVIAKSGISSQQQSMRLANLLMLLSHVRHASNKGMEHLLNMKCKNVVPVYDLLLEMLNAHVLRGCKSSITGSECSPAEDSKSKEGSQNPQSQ
Chain of Estrogen receptor (Homo sapiens) (P03372 whole entry, looked up): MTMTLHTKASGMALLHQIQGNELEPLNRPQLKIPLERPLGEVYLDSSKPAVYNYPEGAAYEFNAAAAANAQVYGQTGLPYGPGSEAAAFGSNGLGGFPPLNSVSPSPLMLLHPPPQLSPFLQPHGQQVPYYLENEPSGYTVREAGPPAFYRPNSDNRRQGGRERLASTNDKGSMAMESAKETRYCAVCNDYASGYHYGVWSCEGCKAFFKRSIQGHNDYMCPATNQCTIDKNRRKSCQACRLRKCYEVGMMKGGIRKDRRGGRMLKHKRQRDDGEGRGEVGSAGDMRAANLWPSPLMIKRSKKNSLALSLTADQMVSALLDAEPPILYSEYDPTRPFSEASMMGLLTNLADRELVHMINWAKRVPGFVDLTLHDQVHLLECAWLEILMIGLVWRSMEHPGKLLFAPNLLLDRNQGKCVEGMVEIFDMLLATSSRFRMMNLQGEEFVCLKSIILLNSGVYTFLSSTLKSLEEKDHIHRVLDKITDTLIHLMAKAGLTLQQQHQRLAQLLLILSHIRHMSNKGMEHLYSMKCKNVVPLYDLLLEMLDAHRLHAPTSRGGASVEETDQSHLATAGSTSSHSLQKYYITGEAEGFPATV
Chain of Androgen receptor (Homo sapiens) (P10275 whole entry, looked up): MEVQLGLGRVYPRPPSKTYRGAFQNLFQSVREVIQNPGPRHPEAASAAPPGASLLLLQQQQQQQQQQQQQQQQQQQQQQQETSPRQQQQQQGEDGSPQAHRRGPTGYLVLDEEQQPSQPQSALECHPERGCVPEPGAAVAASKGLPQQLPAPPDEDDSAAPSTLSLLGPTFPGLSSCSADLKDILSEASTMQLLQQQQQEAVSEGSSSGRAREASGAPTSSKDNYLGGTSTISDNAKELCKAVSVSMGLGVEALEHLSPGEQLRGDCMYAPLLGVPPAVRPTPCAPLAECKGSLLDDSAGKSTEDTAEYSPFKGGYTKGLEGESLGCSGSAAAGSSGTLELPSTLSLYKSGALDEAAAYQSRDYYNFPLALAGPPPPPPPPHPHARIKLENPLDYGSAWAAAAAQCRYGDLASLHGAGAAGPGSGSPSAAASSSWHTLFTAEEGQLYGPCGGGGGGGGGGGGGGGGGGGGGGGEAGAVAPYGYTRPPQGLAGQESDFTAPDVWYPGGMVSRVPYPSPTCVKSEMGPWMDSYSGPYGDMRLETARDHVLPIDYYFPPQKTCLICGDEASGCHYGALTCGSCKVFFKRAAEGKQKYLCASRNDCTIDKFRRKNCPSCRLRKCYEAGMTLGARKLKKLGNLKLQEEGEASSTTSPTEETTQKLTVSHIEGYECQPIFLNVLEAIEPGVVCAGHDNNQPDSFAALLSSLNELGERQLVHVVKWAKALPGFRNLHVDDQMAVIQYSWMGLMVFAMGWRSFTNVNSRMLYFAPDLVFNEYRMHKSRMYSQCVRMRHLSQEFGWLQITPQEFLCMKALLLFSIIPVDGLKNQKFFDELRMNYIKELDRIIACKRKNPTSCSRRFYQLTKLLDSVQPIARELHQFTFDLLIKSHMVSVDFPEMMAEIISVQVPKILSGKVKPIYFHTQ

As to `Cc1c(Cl)c(=O)oc2cc(O)ccc12`, the Potency entry in assay [1], in assay [2], in assay [5], in assay [6], in [7] and in assay [8] was “inactive” each time. For the same molecule, the Potency entry in assay [9] and in assay [10] was “inactive” each time. Further, the Potency in [3] was 49 µM (active); in assay [4] it was 43.6 µM (active); in assay [11], 34.4 µM (active).
`Cc1ccc(Cl)c(N)c1Cl`: the Potency entry in [1], in assay [2], in assay [3], in assay [4], in assay [5] and in [6] was “inactive” each time. Also, the Potency entry in assay [7], in assay [12], in assay [13], in assay [8], in [9] and in [10] was “inactive” each time. In addition, in [16], the Potency result is “inactive”. Also, the Potency in [14] was 61.1 µM (active). For the same molecule, the call in assay [15] was inactive.
Regarding `Cc1cccc(C)c1C`, the Potency result in assay [1], in assay [2], in assay [3], in assay [4], in assay [6] and in assay [7] was “inactive” in each case. In addition, the Potency result in assay [12], in [13], in assay [8], in assay [9], in assay [17] and in assay [14] was “inactive” throughout. Further, the Potency entry in assay [10] and in assay [11] was “inactive” each time.
`CC(Cc1ccc(O)c(O)c1)C(C)Cc1ccc(O)c(O)c1` (stereo not drawn): the Potency result in assay [1], in assay [5], in [6], in [12], in assay [13] and in assay [8] was “inactive” throughout. Besides, the Potency entry in assay [9] and in [10] was “inactive” in each case. The Potency is 43.6 µM (active) in assay [2], 34.7 µM (active) in assay [3], 43.6 µM (active) in [4] and 13.7 µM (active) in [11].
Turning to `CSc1nnc(C(C)(C)C)c(=O)[nH]1`, the Potency entry in assay [1], in assay [2], in assay [3], in [4], in assay [6] and in assay [7] was “inactive” throughout. Besides, the Potency result in assay [12], in [13], in [18], in [19], in assay [8] and in assay [9] was “inactive” throughout. Also, the Potency entry in assay [17], in assay [14], in assay [10], in assay [11] and in assay [16] was “inactive” throughout. Further, in assay [15], the molecule was called inactive.
In the case of `CC(=O)CC(N)=O`, the Potency entry in assay [1], in [2], in assay [3], in [4], in [6] and in [7] was “inactive” in each case. Besides, the Potency result in assay [12], in [13], in [19], in assay [8], in [9] and in [17] was “inactive” in each case. The Potency result in [14], in assay [10] and in assay [11] was “inactive” throughout.
With `Cc1cccc2c1ccc1ccccc12`, the Potency entry in assay [1], in assay [2], in assay [3], in assay [4], in [5] and in assay [6] was “inactive” in each case. Further, the Potency result in assay [7], in assay [13], in assay [8], in assay [9], in [17] and in assay [14] was “inactive” each time. Further, the Potency result in [10], in [11] and in [16] was “inactive” in each case. In [18], the Potency is 15.4 µM (active).
For the molecule `O=c1[nH]cccc1O`, the Potency entry in [1], in assay [2], in [3], in assay [4], in assay [5] and in assay [6] was “inactive” in each case. The Potency result in assay [7], in [13], in assay [19], in [8], in [9] and in [17] was “inactive” throughout. The Potency result in [14], in assay [10], in [11] and in assay [16] was “inactive” throughout. Moreover, the molecule was classed as inactive in assay [15].

The record behind these values is PubChem BioAssay (Tox21).
